Results on 95 molecules are retold here after ChEMBL document CHEMBL3988442, “University of Dundee, Small-Polar-MMV Screening Library” (2021).

Among all 48,000 compounds or so, about 13,000 (27%) showed an effect of 50% or more. This is one part of the list.

The assay has as its system Wolbachia pipientis. The experiment in a line: Anti-Wolbachia Cell-Based Screen. It is filed as functional. Also on record: scale not given: in the data most compounds retested in dose-response had high values. Conditions: 5 µM.
In the case of `Cc1ccc(-c2cccc(-c3ccn(CCN4CCCC4)n3)c2)nn1`, the “Percent Effect” value is recorded as -8.933%.
The result for `CCOCCN1CCN(Cc2nnc(-c3occc3C)o2)CC1` reads -3.196%; that for `CC(C)CN1CCCn2nc(CNC(=O)c3cccnc3O)cc2C1`, -4.035%; that for `Cc1nc(S(=O)(=O)CCn2cccn2)n(CC2CCCO2)c1C` (stereo not given), -14.31%.
The result for `Cc1ncsc1CCN(C)C(=O)CN1CCOC1=O` reads 2.507%; that for `Cc1nc(CN2C[C@@H]3CN(C(=O)c4cnccn4)C[C@@H]3C2)cs1.O=C(O)C(F)(F)F`, 0.3524%.
The result for `N#Cc1ccc(N2CCCC2Cn2cncn2)nc1` (stereo not given) reads 6.543%; that for `O=C(NCc1ccco1)Nc1ccc2nc(N3CCOCC3)oc2c1`, -0.2531%; that for `CC(C)c1nccc(CN(C)Cc2cnn(-c3ccccc3)c2)n1`, 112.3%.
`Cn1ncc2c1NC(=O)CC2c1cc2c(cc1Cl)OCO2` (stereo not given): the “Percent Effect” value is listed as -77.33%.
The result for `CCC(C(=O)NCc1ccncc1)N(c1ccc(OC)cc1)S(C)(=O)=O` (stereo not given) reads -7.147%; that for `Cc1ccc2c(c1)C(NCc1ncnn1C)CC2` (stereo not given), -32.91%; that for `Cc1nc(CN2CCN(C(=O)COCc3ccccc3)CC2)no1`, 3.654%.
The result for `COc1ccccc1N1CCN(C(=O)Cn2nc(C)cc2C)CC1(C)C` reads -9.26%; that for `COc1cccnc1NC(=O)COc1c(C)cccc1C`, -5.049%.
The result for `Cn1cc(CN2C[C@@H]3OCCN(CC4CCCC4)[C@@H]3C2)cn1` reads -2.926%; that for `O=C(O)CNc1cc(-c2nccnc2N2CCCC2)c2cc[nH]c2n1`, 94.3%; that for `Cc1cnn(CC2CCCN2Cc2cc(=O)n3cccc(C)c3n2)c1` (stereo not given), 6.367%.
Regarding `COc1ccc(OC)c(CN(C)c2nc3c(cnn3C)c(=O)[nH]2)c1`, the “Percent Effect” value is given as -18.11%.
The result for `CCc1cnc(N2CCC3(CCN(CC)C3=O)CC2)nc1` reads -13.53%; that for `CCn1cc(NC(=O)C2CCN(Cc3nc(C(C)C)no3)CC2)cn1`, 89.67%.
The result for `Cc1nc(N2CCOCC2)nc2c1CCN(Cc1cccnc1)CC2.O=C(O)C(F)(F)F` reads -14.62%.
Take `CSCCc1n[nH]c2c1CN(S(=O)(=O)c1c(C)nn(C)c1C)CC2`: the “Percent Effect” value came out at -3.086%.
The result for `Cc1nsc(NC(=O)N2CCc3sccc3C2)n1` reads 105.8%.
For `Cn1cc(N2CC3(CCN(Cc4nccn4C)C3)CC2=O)cn1.O=C(O)C(F)(F)F` (stereo not given), the “Percent Effect” value is -13.1%.
The result for `COC1CCN(C(=O)c2csc(-c3ccccc3F)n2)CC1` reads 15.42%; that for `CCC(NC(=O)c1cccc2[nH]ccc12)C(=O)N1CCOCC1` (stereo not given), -2.082%.
Regarding `Cc1cc2nc(C3CCCCC3)c(-c3ccnc(NCCO)n3)cn2n1`, the “Percent Effect” value was found to be 91.18%.
The result for `CN1N=C(C(=O)N2CCCC(CCc3c(F)cccc3F)C2)CCC1=O` (stereo not given) reads 7.677%; that for `Cc1ccc(CNC(=O)N2CCCCC2CCNS(C)(=O)=O)cc1` (stereo not given), -22.58%; that for `O=C1CCc2cc(S(=O)(=O)NCc3cc4n(n3)CCCNC4)ccc2N1`, -2.764%.
The result for `CCN1CCC(CC(=O)NCCc2nc(C)c(Cl)s2)CC1` reads -2.005%.
Regarding `CN(C)CC(=O)N1Cc2nnn(C)c2C(COCc2ccccn2)C1.O=C(O)C(F)(F)F.O=C(O)C(F)(F)F` (stereo not given), the “Percent Effect” value is reported as 6.818%.
Take `CC(NC(=O)NCCCn1cncn1)c1ccc2c(c1)OCCO2` (stereo not given): the “Percent Effect” value is 5.809%.
The result for `CCN(CC)CCn1ccnc1-c1cccc(O)c1` reads 9.33%; that for `O=C(NCCN1CCCC1)c1ccc2c(-c3nccs3)noc2c1`, 3.961%; that for `CN1CCC2(CCC1=O)CCN(C(=O)Cc1ccc(O)c(F)c1)CC2`, 0.2124%.
For `Cc1occc1C(=O)NCC(=O)NCCCOc1ccc(F)cc1`, the “Percent Effect” value is -8.265%.
The result for `CC(C)(C)CN(CCC#N)C(=O)Nc1cccc(N2CCNC2=O)c1` reads 7.726%; that for `CC(C)C(=O)NC1CCCN(C(=O)c2ccccc2O)C1` (stereo not given), 105%.
The result for `CC1CCN(C(=O)[C@@H]2C[C@@H]3CCN(Cc4nccs4)C[C@H]3O2)CC1.O=C(O)C(F)(F)F` reads 95.79%; that for `O=C(Cc1cccc(O)c1)N1CCCC(O)(CN2CCCC2)CC1` (stereo not given), 146.3%.
The result for `CCN1CCC2(CN(C(=O)N(C)C)CC23CCNCC3)C1=O.O=C(O)C(F)(F)F` (stereo not given) reads -16.29%; that for `CCc1nnc2n1CCN(CCS(=O)(=O)c1ccccc1)C2`, 5.511%.
Take `CCc1nc(CN2CCCC(NCc3ncc(C(C)(C)C)o3)C2)no1` (stereo not given): the “Percent Effect” value amounted to 9.361%.
With `CS(=O)(=O)NCC1CCCN(C(=O)COc2ccc(F)cc2)C1` (stereo not given), the “Percent Effect” value is -1.733%.
The result for `CC(C)=CCS(=O)(=O)Cc1noc(CC(C)C)n1` reads -4.798%; that for `CCS(=O)(=O)CC(C)N(C)C(=O)NCCc1cccc(F)c1F` (stereo not given), -8.987%; that for `O=C(NCC1CN(c2ncccn2)Cc2nccn2C1)c1cccnc1.O=C(O)C(F)(F)F` (stereo not given), 8.129%.
The result for `COC(=O)c1cccc(CN(C)Cc2ncnn2C)c1C#N` reads -234%; that for `CC1N(c2cnn(C)c2)C(=O)COC12CCN(c1ncccn1)CC2.O=C(O)C(F)(F)F` (stereo not given), 116.4%; that for `CC(C)n1cc(C(=O)NCC(CO)Cc2cccs2)cn1` (stereo not given), 100.7%.
For the molecule `Cc1cc(CNC(=O)CC2CCN(C(C)C)CC2)n(C)n1`, the “Percent Effect” value was -16.42%.
Take `Clc1ccc(CN(CCN2CCOCC2)Cc2cccnc2)cc1Cl`: the “Percent Effect” value was determined as 180.4%.
The result for `O=C(CN1CCOc2ccc(Cl)cc21)NCCCn1cccn1` reads -8.926%; that for `Cc1ccsc1-c1cc(C(=O)O)cc(S(=O)(=O)NCc2ccccn2)c1`, -12.11%; that for `Cc1ncnc2c1CCN(c1cc(C(F)(F)F)ncn1)CC2`, -23.9%.
The result for `C1=CCN(c2nc(CC3CC3)nc3c2CCN(C2CCOCC2)CC3)C1` reads -5.944%; that for `CC(C)(C)C(Cn1ccnc1)NC(=O)NCc1ccco1` (stereo not given), 10.62%; that for `O=C(CSCc1ccncc1)NCc1csc(Br)c1`, 146.4%.
As to `Fc1ccc(OCC2CCCO2)c(NCc2cn3cccnc3n2)c1` (stereo not given), the “Percent Effect” value is listed as -2.31%.
The result for `O=C1CCC(=O)N1CCN1CCC(=Cc2ccccc2)CC1` reads -0.4568%; that for `C[C@@H]1CN(C(=O)C2(Cn3cccn3)CC2)C[C@@]1(O)C1CCC1`, 109.7%; that for `O=C(NCC1CC2(CO1)CN(c1ncccn1)C2)C1CCC1` (stereo not given), 124.3%.
The result for `C1CN(c2nc3c(c(NC4CC4)n2)CN(CC2CCOC2)CC3)CCO1` (stereo not given) reads -9.007%; that for `Cc1noc(C)c1CN1CCn2c(CN3CCN(C)CC3)cnc2C1.O=C(O)C(F)(F)F.O=C(O)C(F)(F)F.O=C(O)C(F)(F)F`, -4.762%; that for `CC(C)Cc1cc(C(=O)NC(C)(CO)CO)n(C)n1`, 11.8%.
The result for `O=C(CCc1ccccn1)N1CCCN(C(=O)CC2CCCC2)CC1` reads 129.1%; that for `Cc1nnc(N2C[C@@H](OCCCn3cccn3)[C@H]3OCCC[C@H]32)s1.O=C(O)C(F)(F)F.O=C(O)C(F)(F)F`, 12.15%; that for `Cc1[nH]c2ccccc2c1-c1ccnc(N[C@@H](CO)C(C)C)n1`, 99.82%.
Consider `Cc1ccc(CN2C[C@H]3C[C@H](C(=O)NCc4cccnc4)[C@@H](C2)O3)cc1`, for which the “Percent Effect” value was 0.7721%.
The result for `Cn1cnc2c1CCN(Cc1nc(-c3ccsc3)no1)C2` reads -4.856%.
The result for `CCN1CCO[C@@H]2CN(S(=O)(=O)c3cccs3)CC[C@@H]2C1.O=C(O)C(F)(F)F` reads 101.9%.
For the molecule `c1ccc(-c2cc(CN3C[C@@H]4CC[C@H](C3)N(CC3CCC3)C4)on2)cc1`, the “Percent Effect” value stood at 10.47%.
The result for `CS(=O)(=O)Cc1ccc(Cl)cc1NCc1ccccc1F` reads -2.816%.
The result for `CCOc1cc(C)nc(N2CCN(Cc3nccn3CC)CC2)n1` reads -15.08%; that for `CNC(=O)[C@@H]1[C@@H](c2ccccc2)CN2CCN(Cc3cccs3)C[C@H]12`, 88.53%.
For `CNS(=O)(=O)c1cccc(CNC(=O)c2c(C)nn(C)c2C)c1`, the “Percent Effect” value turned out to be -2.541%.
The result for `O=C(CCC1CCCC1)N1CCC(O)(C(F)(F)F)C1` (stereo not given) reads -0.53%; that for `CC(C)S(=O)(=O)N1C[C@H]2OC(=O)N(CCc3cccc(Cl)c3)[C@H]2C1`, -13.46%.
The result for `O=C(NCCO)Nc1ccc(Br)c(F)c1` reads -6.574%; that for `O=C(CN1C(=O)CCNC1=O)N1CCOC(c2ccc(Cl)c(Cl)c2)C1` (stereo not given), 6.471%; that for `Cc1ncsc1CNC(=O)CCN1CCN(c2ccccn2)CC1`, -8.127%.
The result for `O=C(O)C(F)(F)F.O=C1CC[C@H]2[C@H](CCN2c2ncccn2)N1c1ccccc1` reads 99.41%; that for `CN1CCC(NC(=O)NCCNc2ccccn2)CC1`, 10.59%.
Take `Cc1cccc(-c2c[nH]c(C3CCCN3C(=O)c3cc(C)n[nH]3)n2)c1` (stereo not given): the “Percent Effect” value is reported as 16.57%.
The result for `Cc1cnn(C2CCCN(C(=O)Cc3c(C)nn(C)c3C)C2)c1` (stereo not given) reads 112.6%; that for `CCOc1cc(CN(C)CCOC)ccc1OC(F)F`, 9.652%.
The result for `COCC(=O)N1CCc2[nH]c(=O)ccc2C1` reads -6.404%; that for `CCC(=O)Nc1ccc2c(c1)C1(CCOCC1)CN2CCF.O=C(O)C(F)(F)F`, 102.7%; that for `COC(=O)NCCCn1ccnc1-c1ccccc1`, 181.6%.
For the molecule `Cc1nc2c(c(C)c1CC(=O)Nc1ccnn1C(C)C)c(=O)[nH]n2C`, the “Percent Effect” value was -7.188%.
On to `COc1ccc(CNCc2ccnc(N3CCOCC3)c2)c(OC)c1`, for which the “Percent Effect” value came out at -1.923%.
As for `CCS(=O)(=O)N1Cc2c(Cn3ccnc3)nn(C(C)C)c2C1`, the “Percent Effect” value is reported as 9.692%.
Regarding `Cc1nc(O)c2nnn(C[C@H]3CCCN3C(=O)c3cccc(F)c3)c2n1`, the “Percent Effect” value came to -3.685%.
